In the supplement of paper PMC10037445:
Several values for one entry are separate records, joined by “and”; a condition that tells them apart may be missing. Identical values can stand only once. In all, about 2,900 compounds were measured (“NF-kB SEAP reporter activity, fold change vs agonist alone”: median about 0.99, highest 2% from about 2.6 on). For the sample, the highest values were picked, then their nearest neighbours and some compounds at random.

Columns and labels:
RAW-Dual [1] = assay: NF-kB SEAP reporter activity, fold change vs agonist alone; cytotoxicity flag (confluency mask): not cytotoxic; higher = enhanced NF-kB activity
In short: (§1)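 Library stock was pin-tooled at 50 nL into 384-well plates of RAW-Dual macrophages (50,000 cells/well, DMEM), followed 1 h later by a PRR agonist, and the cells were kept at 37 °C, 5% CO2. Supernatant collected after 20 hours was read for IRF by QuantiLuc luminescence and for NF-κB by QuantiBlue absorbance at 620 nm. Reporter activity is fold change over agonist-alone wells, and a well counted as cytotoxic when its IncuCyte confluency was below 70% of agonist controls in both mask sets.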

RAW-Dual [2] = assay: NF-kB SEAP reporter activity, fold change vs agonist alone; higher = enhanced NF-kB activity; settings: library stock concentration (final ~1000-fold dilution): 10 mM
In short: as §1

RAW-Dual [3] = assay: NF-kB SEAP reporter activity, fold change vs agonist alone; cytotoxicity flag (confluency mask): cytotoxic (confluency <70% of control); higher = enhanced NF-kB activity
In short: as §1

[4] = agonist: ODN 1826 (TLR9) 0.5 ug/mL
[5] = agonist: Pam2CSK4 (TLR2/6) 0.1 ug/mL
[6] = agonist: Pam3CSK4 (TLR2/1) 0.1 ug/mL
[7] = cytotoxicity flag (confluency mask): not cytotoxic, agonist: Imiquimod (TLR7) […]
[8] = cytotoxicity flag (confluency mask): not cytotoxic, agonist: MPLA (TLR4) […]

What does the source list for CCOC(=O)NC1CCC2C(C1)CC1C(=O)OC(C)C1C2/C=C/c1ccc(-c2cccc(F)c2)cn1 (configuration not stated) (library stock concentration (final ~1000-fold dilution): 10 mM)?
NF-kB SEAP reporter activity (RAW-Dual [1]; agonist: LPS (TLR4) 0.1 ug/mL): 0.824; NF-kB SEAP reporter activity (RAW-Dual [1]; [4]): 0.243; NF-kB SEAP reporter activity (RAW-Dual [1]; [5]): 0.212; NF-kB SEAP reporter activity (RAW-Dual [1]; [6]): 0.158

Which “NF-kB SEAP reporter activity” value (RAW-Dual [2]; cytotoxicity flag (confluency mask): cytotoxic (confluency <70% of control), agonist: Imiquimod (TLR7) […]) does the source give for NC(=O)N1CCC(CC(=O)N2CCC(C3c4ncc(Br)cc4CCc4cc(Cl)cc(Br)c43)CC2)CC1 (configuration not stated) here?
Its value is 0.614.

And the “NF-kB SEAP reporter activity” value (RAW-Dual [2]; cytotoxicity flag (confluency mask): cytotoxic (confluency <70% of control), agonist: MPLA (TLR4) […])?
The value was 0.603.

NC(=O)N1CCC(CC(=O)N2CCC(C3c4ncc(Br)cc4CCc4cc(Cl)cc(Br)c43)CC2)CC1 (configuration not stated) (library stock concentration (final ~1000-fold dilution): 10 mM) was tested. Which “NF-kB SEAP reporter activity” value (RAW-Dual [3]; agonist: LPS (TLR4) 0.1 ug/mL) did it give?
The value was 0.422.

And the “NF-kB SEAP reporter activity” value (RAW-Dual [3]; [4])?
Its value is 0.347.

What about the “NF-kB SEAP reporter activity” value (RAW-Dual [3]; [5]) of the same compound?
Its value is 0.171.

What about the “NF-kB SEAP reporter activity” value (RAW-Dual [3]; [6]) of the same compound?
The value was 0.223.

For Nc1ccccc1NC(=O)c1cnccn1 (library stock concentration (final ~1000-fold dilution): 10 mM), which “NF-kB SEAP reporter activity” value (RAW-Dual [1]; agonist: LPS (TLR4) 0.1 ug/mL) is on record?
The value was 1.4.

And the “NF-kB SEAP reporter activity” value (RAW-Dual [1]; [4])?
The value was 1.16.

And the “NF-kB SEAP reporter activity” value (RAW-Dual [1]; [5])?
Its value is 0.443.

And the “NF-kB SEAP reporter activity” value (RAW-Dual [1]; [6])?
The value was 0.532.

Which “NF-kB SEAP reporter activity” value (RAW-Dual [2]; [7]) does the source give for Nc1ccccc1NC(=O)c1cnccn1 here?
The value was 0.997.

And the “NF-kB SEAP reporter activity” value (RAW-Dual [2]; [8])?
The value was 1.12.

For CC(=O)Nc1ccc(C(=O)Nc2ccccc2N)cc1, which “NF-kB SEAP reporter activity” value (RAW-Dual [2]; [7]) is on record?
Its value is 2.21.

And the “NF-kB SEAP reporter activity” value (RAW-Dual [2]; [8])?
The value was 1.74.

Which “NF-kB SEAP reporter activity” value (RAW-Dual [2]; [7]) does the source give for O=C(Nc1ccc(O)cc1)c1ccccc1O here?
Its value is 1.68.

And the “NF-kB SEAP reporter activity” value (RAW-Dual [2]; [8])?
The value was 1.24.

With CC(=O)Nc1ccc(C(=O)Nc2ccccc2N)cc1 (library stock concentration (final ~1000-fold dilution): 10 mM) as the compound, how does the “NF-kB SEAP reporter activity” value (RAW-Dual [1]; agonist: LPS (TLR4) 0.1 ug/mL) read?
Its value is 2.28.

What about the “NF-kB SEAP reporter activity” value (RAW-Dual [1]; [4]) of the same compound?
Its value is 2.86.

What about the “NF-kB SEAP reporter activity” value (RAW-Dual [1]; [5]) of the same compound?
Its value is 0.724.

And the “NF-kB SEAP reporter activity” value (RAW-Dual [1]; [6])?
The value was 0.832.

For O=C(Nc1ccc(O)cc1)c1ccccc1O (library stock concentration (final ~1000-fold dilution): 10 mM), which “NF-kB SEAP reporter activity” value (RAW-Dual [1]; agonist: LPS (TLR4) 0.1 ug/mL) is on record?
Its value is 1.17.

And the “NF-kB SEAP reporter activity” value (RAW-Dual [1]; [4])?
Its value is 1.93.

And the “NF-kB SEAP reporter activity” value (RAW-Dual [1]; [5])?
Its value is 0.921.

And the “NF-kB SEAP reporter activity” value (RAW-Dual [1]; [6])?
Its value is 1.04.

Which results are given for CO/N=C(\C(=O)NC1C(=O)N2C(C(=O)O)=C(CSc3nnnn3C)CSC12)c1csc(N)n1.CO/N=C(\C(=O)NC1C(=O)N2C(C(=O)O)=C(CSc3nnnn3C)CSC12)c1csc(N)n1.Cl (configuration not stated) (library stock concentration (final ~1000-fold dilution): 10 mM)?
NF-kB SEAP reporter activity (RAW-Dual [1]; agonist: LPS (TLR4) 0.1 ug/mL): 0.999; NF-kB SEAP reporter activity (RAW-Dual [1]; [4]): 0.966; NF-kB SEAP reporter activity (RAW-Dual [1]; [5]): 1.14; NF-kB SEAP reporter activity (RAW-Dual [1]; [6]): 0.939

Which “NF-kB SEAP reporter activity” value (RAW-Dual [2]; [8]) does the source give for CO/N=C(\C(=O)NC1C(=O)N2C(C(=O)O)=C(CSc3nnnn3C)CSC12)c1csc(N)n1.CO/N=C(\C(=O)NC1C(=O)N2C(C(=O)O)=C(CSc3nnnn3C)CSC12)c1csc(N)n1.Cl (configuration not stated) here?
Its value is 1.06.

Which results are given for Cl.Cl.N/C(=N\OCC(O)CN1CCCCC1)c1cccnc1 (configuration not stated) (library stock concentration (final ~1000-fold dilution): 10 mM)?
NF-kB SEAP reporter activity (RAW-Dual [1]; agonist: LPS (TLR4) 0.1 ug/mL): 1.1; NF-kB SEAP reporter activity (RAW-Dual [1]; [4]): 0.949; NF-kB SEAP reporter activity (RAW-Dual [1]; [5]): 1.15; NF-kB SEAP reporter activity (RAW-Dual [1]; [6]): 1.09

For Cl.Cl.N/C(=N\OCC(O)CN1CCCCC1)c1cccnc1 (configuration not stated), which “NF-kB SEAP reporter activity” value (RAW-Dual [2]; [7]) is on record?
The value was 0.94.

And the “NF-kB SEAP reporter activity” value (RAW-Dual [2]; [8])?
The value was 1.08.

For NC(CSC(c1ccccc1)(c1ccccc1)c1ccccc1)C(=O)O (configuration not stated), which “NF-kB SEAP reporter activity” value (RAW-Dual [2]; [7]) is on record?
The value was 0.946.

And the “NF-kB SEAP reporter activity” value (RAW-Dual [2]; [8])?
The value was 0.976.

What does the source list for NC(CSC(c1ccccc1)(c1ccccc1)c1ccccc1)C(=O)O (configuration not stated) (library stock concentration (final ~1000-fold dilution): 10 mM)?
NF-kB SEAP reporter activity (RAW-Dual [1]; agonist: LPS (TLR4) 0.1 ug/mL): 0.775; NF-kB SEAP reporter activity (RAW-Dual [1]; [4]): 0.732; NF-kB SEAP reporter activity (RAW-Dual [1]; [5]): 0.699; NF-kB SEAP reporter activity (RAW-Dual [1]; [6]): 0.656

For CC(C)c1c(C(=O)Nc2ccccc2)c(-c2ccccc2)c(-c2ccc(F)cc2)n1CCC(O)CC(O)CC(=O)O (configuration not stated) (library stock concentration (final ~1000-fold dilution): 10 mM), which “NF-kB SEAP reporter activity” value (RAW-Dual [1]; agonist: LPS (TLR4) 0.1 ug/mL) is on record?
The value was 1.85 and 2.93.

What about the “NF-kB SEAP reporter activity” value (RAW-Dual [1]; [4]) of the same compound?
The value was 1.49 and 1.82.

What about the “NF-kB SEAP reporter activity” value (RAW-Dual [1]; [5]) of the same compound?
The value was 1.03 and 1.49.

And the “NF-kB SEAP reporter activity” value (RAW-Dual [1]; [6])?
The value was 1.3 and 1.42.

With CC(C)c1nc(N(C)S(C)(=O)=O)nc(-c2ccc(F)cc2)c1C=CC(O)CC(O)CC(=O)O (configuration not stated) (library stock concentration (final ~1000-fold dilution): 10 mM) as the compound, how does the “NF-kB SEAP reporter activity” value (RAW-Dual [1]; agonist: LPS (TLR4) 0.1 ug/mL) read?
The value was 1.43.

What about the “NF-kB SEAP reporter activity” value (RAW-Dual [1]; [4]) of the same compound?
The value was 1.24.

And the “NF-kB SEAP reporter activity” value (RAW-Dual [1]; [5])?
Its value is 1.01.

What about the “NF-kB SEAP reporter activity” value (RAW-Dual [1]; [6]) of the same compound?
Its value is 1.2.

Which results are given for O=C(O)CC(O)CC(O)C=Cc1c(C2CC2)nc2ccccc2c1-c1ccc(F)cc1 (configuration not stated) (library stock concentration (final ~1000-fold dilution): 10 mM)?
NF-kB SEAP reporter activity (RAW-Dual [1]; agonist: LPS (TLR4) 0.1 ug/mL): 3; NF-kB SEAP reporter activity (RAW-Dual [1]; [4]): 3; NF-kB SEAP reporter activity (RAW-Dual [1]; [5]): 2.4; NF-kB SEAP reporter activity (RAW-Dual [1]; [6]): 3.31

For CC(C)n1c(C=CC(O)CC(O)CC(=O)O)c(-c2ccc(F)cc2)c2ccccc21 (configuration not stated), which “NF-kB SEAP reporter activity” value (RAW-Dual [2]; [7]) is on record?
The value was 2.45.

What about the “NF-kB SEAP reporter activity” value (RAW-Dual [2]; [8]) of the same compound?
The value was 2.14.

How did the “NF-kB SEAP reporter activity” value (RAW-Dual [2]; [8]) turn out when CC(C)c1nc(N(C)S(C)(=O)=O)nc(-c2ccc(F)cc2)c1/C=C/C(O)CC(O)CC(=O)O (configuration not stated) was run?
Its value is 1.1.

Which “NF-kB SEAP reporter activity” value (RAW-Dual [2]; [7]) does the source give for CC(C)c1nc(N(C)S(C)(=O)=O)nc(-c2ccc(F)cc2)c1C=CC(O)CC(O)CC(=O)O (configuration not stated) here?
Its value is 0.909.

And the “NF-kB SEAP reporter activity” value (RAW-Dual [2]; [8])?
Its value is 1.05.

For CC(C)n1c(C=CC(O)CC(O)CC(=O)O)c(-c2ccc(F)cc2)c2ccccc21 (configuration not stated) (library stock concentration (final ~1000-fold dilution): 10 mM), which “NF-kB SEAP reporter activity” value (RAW-Dual [1]; agonist: LPS (TLR4) 0.1 ug/mL) is on record?
Its value is 3.64.

What about the “NF-kB SEAP reporter activity” value (RAW-Dual [1]; [4]) of the same compound?
Its value is 2.92.

And the “NF-kB SEAP reporter activity” value (RAW-Dual [1]; [5])?
Its value is 2.13.

What about the “NF-kB SEAP reporter activity” value (RAW-Dual [1]; [6]) of the same compound?
Its value is 3.38.

How did the “NF-kB SEAP reporter activity” value (RAW-Dual [1]; agonist: LPS (TLR4) 0.1 ug/mL) turn out when CC(C)c1nc(N(C)S(C)(=O)=O)nc(-c2ccc(F)cc2)c1/C=C/C(O)CC(O)CC(=O)O (configuration not stated) (library stock concentration (final ~1000-fold dilution): 10 mM) was run?
Its value is 0.973.

And the “NF-kB SEAP reporter activity” value (RAW-Dual [1]; [4])?
The value was 1.18.

And the “NF-kB SEAP reporter activity” value (RAW-Dual [1]; [5])?
The value was 1.21.

And the “NF-kB SEAP reporter activity” value (RAW-Dual [1]; [6])?
The value was 1.1.

How did the “NF-kB SEAP reporter activity” value (RAW-Dual [2]; [7]) turn out when O=C(O)CC(O)CC(O)C=Cc1c(C2CC2)nc2ccccc2c1-c1ccc(F)cc1 (configuration not stated) was run?
The value was 2.52.

What about the “NF-kB SEAP reporter activity” value (RAW-Dual [2]; [8]) of the same compound?
Its value is 2.05.
